From PubChem BioAssay
HSF1 inhib = HSF1 inhibitors in luciferase reporter cells, primary screen, cell-based, NIH3T3, luminescence | NIH3T3-HGL HSE-luciferase, MG132-induced, luminescence 8 h; hits give low values | activity change, negative = inhibition, % at 7.5 µM (by protocol) | hit rate 0.77% among 300,000 | AID 2098, 2009;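 active means more than half of replicate wells show activity change below -50%, luminescence cut by over half; inconclusive means some wells, but at most half, below -50%; inactive means no replicate well below -50%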;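 further: luciferase reports HSF-1 transcriptional activity via heat shock element; 0% = median of DMSO wells and -100% = zero luminescence signal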
HSF-1 act = HSF-1 activators, primary screen, NIH3T3-HGL cells, MG132 stress, luminescence, single point; hit rate 1.7% among 300,000; NIH3T3-HGL HSF-1 luciferase reporter, 8 h; 100% = twice DMSO control signal; activation, % at 9 µM; AID 504408, 2011;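 active means mean replicate activation of at least 50% with a set share of replicates each reaching 50%; inconclusive means only one of those two conditions met; inactive means mean below 50% and too few replicates reaching it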;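 further: 0% = median of the neutral control wells and 100% = twice that signal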
SMARCA2 activ = SMARCA2 (BRM) function activators, primary screen, cell-based, luminescence, high throughput; MG213 cells, MMTV-luciferase reporter, dexamethasone, overnight; activation, % at 9.1 µM; hit rate 1% among 370,000; AID 652017, 2013; in the data active means activation above about 7.8%;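 further: 0% = vehicle wells and 100% = reference activator wells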
MITF act = activators of MITF-driven TRPM1 promoter reporter, primary screen, cell-based, SK-MEL-5, luciferase, single point | SK-MEL-5 TRPM1-promoter luciferase, 24 h; % of positive control, neutral wells = 0 | activation, % at 12.5 µM | hit rate 0.75% among 300,000 | AID 588334, 2011;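 active means mean activation of at least 80% with every replicate also reaching 80%; inconclusive means mean reaches 80% but some replicate falls short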;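 further: 0% = neutral control wells and 100% = parthenolide positive control wells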
Wnt bcat act = Wnt/beta-catenin pathway activators, primary screen, cell-based, plate reader, single point. Wnt/beta-catenin reporter cell assay, activator. activation, % at 9.35 µM. hit rate 1.2% among 300,000. AID 743398, 2014; in the data active means activation above about 30%, passing the limit was not always enough; inconclusive means no clear call, values can overlap the other calls;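 further: 0% = neutral control wells and 100% = positive control wells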
esBAF inh = Bmi1 luciferase reporter increase in mESCs, primary screen, esBAF inhibitor project, mouse ES cells, Bmi1 luciferase knock-in, single point; reporter increase, % at 12.5 µM; hit rate 2% among 350,000; 24 h; 100% = twice the neutral-well signal; in the data active means activation above about 40%; inconclusive means no clear call, values can overlap the other calls;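 further: 0% = median of the plate's neutral control wells and 100% = double that signal; a rise in the Bmi1 reporter signal indicates esBAF inhibition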
* marks the source's active call; other numbers are inactive results; ? = inconclusive; · = no result given. Compounds with a hit are over-represented: about 4.3% of the library has one in this group of screens.

SMILES	HSF1 inhib	HSF-1 act	SMARCA2 activ	MITF act	Wnt bcat act	esBAF inh
CCCn1cc(SCC(=O)Nc2nnc(C)s2)c2ccccc21	-3	-17	-4	-5	1	1
Fc1ccc(CNc2ccn3nc(-c4ccccc4)cc3n2)cc1	·	·	-1	·	-2	64*
CCNC(=O)[C@@H]1[C@@H](CO)[C@@H]2Cn3c(ccc(C4=CCCC4)c3=O)[C@H]1N2Cc1cccnc1	·	·	·	·	·	-6
O=C(C=C1NCCN1)c1ccccc1	2	8	-1	·	-1	4
CC1CCc2sc(C(=O)NCC3CCCO3)cc2C1 (stereo not given)	·	·	4	101*	40*	20
C[C@@H]1CN([C@H](C)CO)S(=O)(=O)c2ccc(-c3cncnc3)cc2O[C@H]1CN(C)C(=O)C1CCC1	·	·	·	·	·	-1
O=C(Nc1ccccc1F)c1ccc2sc([C@H]3C[C@H](O)[C@@H](CO)O3)nc2c1	·	·	-3	·	-3	55*
Cc1ccc(O)c(NC(=O)CCC2CCCCC2)c1	78	151*	7	84*	·	·
Clc1ccccc1OCCCCN1CCCCC1	-6	10	-4	11	-1	-4
Cc1ccc2c(Cl)c(C(=O)Nc3cccnc3)sc2c1	9	10	1	95*	·	55*
Cc1ccc(S(=O)(=O)N[C@@H]2CC[C@@H](CCNS(=O)(=O)Cc3ccccc3)O[C@@H]2CO)cc1	·	·	·	·	·	-2
Cn1ccc(C(=O)N/N=C/c2ccncc2)n1	35	78*	-4	-6	-1	4
CC(=O)N1N=C(c2ccc(Cl)cc2)CC1c1ccc([N+](=O)[O-])cc1 (stereo not given)	4	-4	0	·	0	1
O=S(=O)(c1ccc(OCC(O)CNC23CC4CC(CC(C4)C2)C3)c(Cl)c1)N1CCOCC1 (stereo not given)	3	4	7.8*	15	2	-6
COc1cc(OC)cc(C(=O)/C=C2\Sc3ccccc3N2C)c1	20	13	1	26	2	31
Cn1cccc1/C=C1\Cc2ccccc2C1=O	0	9	6	59	63*	53*
Cc1cccc(Nc2ncccc2C(=O)O)c1C	-58*	-67	-1	-7	1	18
Cc1cc(C(=O)c2ccccc2)c(NC(=O)CN2CCOCC2)s1	-2	-1	-7	-12	-1	·
CC1=NN(C(=O)c2ccc(Cl)cc2)C(O)(c2ccccc2)C1 (stereo not given)	7	6	-1	2	0	-3
CCOCC(=O)N1CCN(Cc2ccc3c(c2)OCO3)CC1	1	-2	0	0	31*	0
COc1cccc(S(=O)(=O)N(C)C[C@@H]2Oc3cc(C4=CCCCC4)ccc3S(=O)(=O)N([C@@H](C)CO)C[C@@H]2C)c1	·	·	·	·	·	4
Cc1cc(C)cc(NC(=S)Nc2cccc3ccccc23)c1	-8	-4	0	-19	-15	-1
COc1ccc(CN2C[C@@H](O)COC[C@@H]3O[C@H](CC(=O)N(C)C)CC[C@H]32)cc1	·	·	·	·	·	4
CC(C)NC(=O)Nc1cccc2c1O[C@@H](CN(C)S(C)(=O)=O)[C@@H](C)CN([C@@H](C)CO)C2=O	·	·	·	·	·	1
NC(=O)Nc1ccc(C(=O)OCC(=O)c2c[nH]c3ccccc23)cc1	·	·	1	13	-1	1
SMILES	HSF1 inhib	HSF-1 act	SMARCA2 activ	MITF act	Wnt bcat act	esBAF inh
COc1nc(C)ccc1-c1noc(-c2ccncc2)n1	7	-5	1	97*	0	20
CO[C@H]1CN(C)C(=O)c2ccc(NC(=O)C3CCCC3)cc2OC[C@H](C)N(C)C[C@H]1C	·	·	·	·	·	-2
COc1ccc(C(=O)Nc2cc(OC)c(Cl)cc2OC)cc1	-23	-43	2	9	2	·
CN1c2ccc(-c3ccccc3)cc2[C@H]2[C@H](CCN2C(=O)c2ccncc2)[C@H]1CO	·	·	·	·	·	-5
Cc1ccc(C(=O)Nc2ccc(N3CCCC3)cc2)cc1	21	24	-2	36	12	44*
Cc1ccc(S/C=C\C(=O)c2ccccc2)cc1	85	118*	8	-4	56*	·
O=C(Nc1ccccn1)c1cc2cc([N+](=O)[O-])ccc2s1	22	41	3	45	14	·
C[C@@H]1CCCCO[C@@H](CN(C)S(=O)(=O)c2ccc(F)cc2)[C@H](C)CN([C@@H](C)CO)C(=O)c2cc(NC(=O)c3ccccc3)ccc2O1	·	·	·	·	·	9
Nc1ccccc1C#Cc1ccc([N+](=O)[O-])cc1	24	33	1	75	3	·
CCC(CO)Nc1ccn2nc(-c3cccc(Cl)c3)cc2n1 (stereo not given)	·	·	2	·	4	72*
CC(CC(=O)O)CC(=O)Nc1cc(C(F)(F)F)cc(C(F)(F)F)c1 (stereo not given)	-4	4	2	·	51*	·
N#Cc1c(NC(=O)c2nc3ncccn3n2)sc2c1CCCCC2	·	·	-6	17	-1	-59
CO[C@@H]1CN(C)C(=O)c2cc(NC(=O)c3ccccc3)ccc2OC[C@H](C)NC[C@@H]1C	·	·	·	·	·	4
NC(=O)c1ccsc1NC(=O)CSc1ccccc1F	22	58*	3	61	25	75*
Cc1ccc(-c2nc(-c3ccccc3)no2)cc1	-14	-20	7.8*	1	·	·
CNC[C@H]1OCCCC[C@H](C)Oc2ccc(NC(=O)Nc3c(C)noc3C)cc2C(=O)N([C@@H](C)CO)C[C@H]1C	·	·	·	·	·	2
Cc1ccc(NC(=O)/C(C#N)=N/Nc2ccc(C(=O)O)cc2)c(C)c1	-6	-3	5	0	44*	·
O=C(Nc1ccccc1N1CCCCC1)c1ccc(F)cc1	0	-3	-1	0	·	-4
CS(=O)(=O)Nc1ccc2c(c1)[C@@H]1C[C@H](CC(=O)NCc3cccc(F)c3)O[C@@H](CO)[C@@H]1O2	·	·	·	·	·	3
CC1CCN(C(=O)Nc2ccc3nsnc3c2)CC1	23	57*	2	100*	·	?
Cc1ccc2[nH]c(=O)c(-c3nc4ccccn4c3NCc3ccco3)cc2c1	11	38	6	14	55*	29
O=C(Nc1ccc(F)cc1F)c1cc2ccccc2oc1=O	18	17	8	·	50*	20
CC1CN(C(=O)CSc2cn(CC(=O)N3CCOCC3)c3ccccc23)CC(C)O1 (stereo not given)	-1	1	-2	-10	-1	1
C=CCNC(=O)c1cc2c(=O)n3ccccc3nc2s1	18	14	6	66	36*	4
O=c1c2ccccc2nc2c3ccccc3c(Cl)nn12	-5	15	·	·	·	·
COC(=O)c1cnn(-c2cc(Oc3ccccc3)ncn2)c1N	16	21	6	59	·	22
O=C(COc1ccc(Br)cc1Cl)NC(=O)NCc1ccccc1	27	67*	-2	9	·	·
